Only some compounds are listed: those with a hit (about 4.2% of all), similar ones and a draw of the others.
CCHF vOTU inh: CCHFV vOTU protease inhibition | Pep-AMC fluorescence | inhibition, % at 11.5 µM | 0.55% of 370,000 active | AID 651958; in the data active = inhibition above about 30%; also: 0% = vehicle wells with enzyme and 100% = no enzyme wells
RecA intein inh: blocks M. tuberculosis RecA intein splicing | cell-free RecA intein splicing, fluorescence | inhibition, % (concentration not given with the values) | 0.75% of 290,000 active | AID 2221; in the data active = inhibition above about 30%;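 also: 0% = vehicle wells and 100% = reference inhibitor control wells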
Target sequence (P9WHJ3 whole entry, looked up): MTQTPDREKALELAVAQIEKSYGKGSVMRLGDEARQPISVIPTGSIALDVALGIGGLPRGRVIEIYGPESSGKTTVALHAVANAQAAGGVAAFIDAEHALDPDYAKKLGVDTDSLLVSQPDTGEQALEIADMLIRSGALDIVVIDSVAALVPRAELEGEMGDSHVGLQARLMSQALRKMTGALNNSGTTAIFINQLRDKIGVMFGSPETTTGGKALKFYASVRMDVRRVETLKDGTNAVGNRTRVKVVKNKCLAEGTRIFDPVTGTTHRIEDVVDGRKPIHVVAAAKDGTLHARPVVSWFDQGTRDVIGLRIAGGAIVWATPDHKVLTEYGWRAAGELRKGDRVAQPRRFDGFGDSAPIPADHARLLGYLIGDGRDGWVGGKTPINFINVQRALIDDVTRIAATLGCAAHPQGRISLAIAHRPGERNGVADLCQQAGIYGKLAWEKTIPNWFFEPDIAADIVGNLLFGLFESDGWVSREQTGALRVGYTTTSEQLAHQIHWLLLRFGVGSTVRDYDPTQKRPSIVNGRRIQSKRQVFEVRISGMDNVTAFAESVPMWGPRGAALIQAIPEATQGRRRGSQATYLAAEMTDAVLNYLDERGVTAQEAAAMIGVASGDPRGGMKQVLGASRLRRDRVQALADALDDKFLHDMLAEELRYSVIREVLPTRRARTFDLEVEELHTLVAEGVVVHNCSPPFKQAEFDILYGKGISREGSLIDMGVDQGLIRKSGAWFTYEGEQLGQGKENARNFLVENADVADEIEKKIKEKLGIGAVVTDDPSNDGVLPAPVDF
Mtb FBA inh: Mtb fructose-bisphosphate aldolase inhibition; P9WQA3; AID 588726; purified M. tuberculosis FBA, fluorescence read-out; 2.3% of 360,000 active; inhibition, % at 1 µM;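 also: 0% = vehicle and 100% = reference inhibitor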
Mtb bLac sens: beta-lactam sensitization of Mtb H37Rv; 0.27% of 330,000 active; inhibition, % at 25 µM; M. tuberculosis H37Rv growth with meropenem, percent inhibition; call rule not given here;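 also: growth measured after seven days incubation then overnight dye step; 0% = bacteria only wells and 100% = bacteria with antibiotic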
GDH-TPI counter-1: counter-screen for M. tuberculosis FBA inhibitors: GDH-TPI coupled enzymes | GDH-TPI coupled enzyme counterscreen, NADH absorbance | inhibition, % at 4.8 µM | 1.2% of 360,000 active | AID 588335; in the data active = inhibition above about 30%;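 also: 0% = DMSO wells and 100% = wells lacking the enzyme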
Mtb FBA inh conf: confirmation of M. tuberculosis fructose-bisphosphate aldolase inhibitors; shares compounds with Mtb FBA inh; purified M. tuberculosis FBA, fluorescence read-out; inhibition, % at 1 µM; 78% of 5,600 active; AID 651616;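 also: 0% = vehicle wells and 100% = reference inhibitor wells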
GDH-TPI counter-2: GDH-TPI inhibition counter-screen for FBA inhibitors. shares compounds with Mtb FBA inh. GDH-TPI coupled enzyme counterscreen, fluorescence. inhibition, % at 1 µM. 81% of 5,600 active. AID 652141; in the data active = inhibition above about 10%
Starred values were filed as active, the others as inactive. Rule as the data show it, unless noted: active = inhibition above about 27%; inactive = the rest.

Screening CC1=CC=CC2=NC(=O)CC(C)(C(=O)N(CC(=O)NC3CCCC3)c3ccccc3C)N12 (stereo not given) returned CCHF vOTU inh -96, RecA intein inh 0, Mtb FBA inh 110*, Mtb bLac sens -4, GDH-TPI counter-1 4, Mtb FBA inh conf 121* and GDH-TPI counter-2 95*.
For O=C(C1CCCN1S(=O)(=O)c1ccc([N+](=O)[O-])cc1)N1CCc2ccccc2C1 (stereo not given) the results were CCHF vOTU inh 3.
COc1ccc2oc(C(=O)OCC(=O)NCCc3ccccc3)c(C)c2c1 was read as CCHF vOTU inh 4, RecA intein inh -2, Mtb FBA inh 32*, Mtb bLac sens -12, GDH-TPI counter-1 8, Mtb FBA inh conf 58* and GDH-TPI counter-2 43*.
For O=C(/C=C/NCc1cccnc1)C(F)(F)C(F)(F)F the results were CCHF vOTU inh -11, RecA intein inh 1, Mtb FBA inh 1, Mtb bLac sens 2 and GDH-TPI counter-1 8.
`CCS(=O)(=O)Nc1ccc(C2=NN(C(=O)c3ccco3)C(c3cccc(F)c3)C2)cc1` (stereo not given) gave CCHF vOTU inh 8, RecA intein inh 8, Mtb FBA inh 5, Mtb bLac sens 2 and GDH-TPI counter-1 24.
`C=C(Cl)COc1ccc2c(CC)cc(=O)oc2c1` gave CCHF vOTU inh -16, Mtb FBA inh 28*, Mtb bLac sens 10, GDH-TPI counter-1 8, Mtb FBA inh conf active and GDH-TPI counter-2 active.
O=CNc1ccc2c3c(cccc13)-c1ccccc1-2 was read as CCHF vOTU inh -111, Mtb FBA inh 79*, GDH-TPI counter-1 7, Mtb FBA inh conf 70* and GDH-TPI counter-2 51*.
`O=C1c2cccc3cccc(c23)C(=O)N1Cc1cccnc1` gave CCHF vOTU inh -17, RecA intein inh -2, Mtb FBA inh 41*, Mtb bLac sens -8, GDH-TPI counter-1 22, Mtb FBA inh conf 3 and GDH-TPI counter-2 0.
N#CCC[C@@H]1CC[C@]2(CCCN(C(=O)c3ccc4ccccc4n3)C2)O1 was read as CCHF vOTU inh 6.
`COc1ccc2[nH]c(-c3cccc(F)c3)cc(=O)c2c1` gave CCHF vOTU inh -19, RecA intein inh 0, Mtb FBA inh 41*, Mtb bLac sens -1, GDH-TPI counter-1 3, Mtb FBA inh conf 2 and GDH-TPI counter-2 -4.
COc1cc(C=NNC(=O)CN2CCN(Cc3ccc(C)cc3)CC2)cc(OC)c1O was read as CCHF vOTU inh -3.
CC(=O)c1cc2c(s1)-c1cc(F)ccc1OC2 was read as CCHF vOTU inh -83, Mtb FBA inh 87*, Mtb bLac sens 0, GDH-TPI counter-1 20, Mtb FBA inh conf 63* and GDH-TPI counter-2 51*.
For O=C(/C=C/c1ccc2c(c1)OCCO2)c1ccccc1 the results were CCHF vOTU inh 3, Mtb FBA inh -1, Mtb bLac sens 5 and GDH-TPI counter-1 14.
`CCN(CC)S(=O)(=O)c1ccc(-c2cn3cc(Cl)ccc3n2)cc1` gave CCHF vOTU inh -5, Mtb FBA inh 31*, Mtb bLac sens 0, GDH-TPI counter-1 13 and GDH-TPI counter-2 active.
For Cc1cc(=O)oc2cc(OCC(=O)N3C[C@H]4C[C@@H](C3)c3cccc(=O)n3C4)ccc12 the results were CCHF vOTU inh -6, RecA intein inh 2, Mtb FBA inh 6, Mtb bLac sens 0 and GDH-TPI counter-1 -6.
For Cc1cc(N2CCOCC2)nc2cc(O)ccc12 the results were CCHF vOTU inh -52, RecA intein inh -102, Mtb FBA inh 32*, Mtb bLac sens -6, GDH-TPI counter-1 14, Mtb FBA inh conf 87* and GDH-TPI counter-2 70*.
`COC(=O)C1CN(Cc2cn(Cc3ccc(Cl)cc3)nn2)CCS(=O)(=O)N1Cc1ccc(F)cc1` (stereo not given) gave CCHF vOTU inh -1.
For NC(=O)c1nsc(C(=O)N(c2ccccc2)C(C(=O)NCc2ccc(F)cc2)c2ccc(O)cc2)c1N (stereo not given) the results were CCHF vOTU inh -2, RecA intein inh -4, Mtb FBA inh 37*, Mtb bLac sens -4, GDH-TPI counter-1 4, Mtb FBA inh conf -2 and GDH-TPI counter-2 -5.
Screening COC(=O)[C@H](CC(C)C)N(CCCc1cn(Cc2ccccc2)nn1)S(=O)(=O)c1ccc(F)cc1Br returned CCHF vOTU inh 19.
Screening C[C@H](CO)N1C[C@H](C)[C@@H](CN(C)C)Oc2c(NS(=O)(=O)c3ccccc3)cccc2C1=O returned CCHF vOTU inh -11, Mtb FBA inh -1, Mtb bLac sens -1 and GDH-TPI counter-1 0.
Screening Cc1oc(/N=C/c2ccc(O)cc2O)c(C#N)c1C returned CCHF vOTU inh -21, RecA intein inh -14, Mtb FBA inh 71*, Mtb bLac sens 8, GDH-TPI counter-1 18, Mtb FBA inh conf active and GDH-TPI counter-2 active.
Cc1c(O)ccc2c(CN3CCN(C/C=C/c4ccccc4)CC3)cc(=O)oc12 was read as CCHF vOTU inh -55, RecA intein inh -23, Mtb FBA inh 64*, Mtb bLac sens 97, GDH-TPI counter-1 0, Mtb FBA inh conf 74* and GDH-TPI counter-2 56*.
For CCOC(=O)/C=c1/s/c(=C/c2ccc3cc(OC)ccc3c2)c(=O)n1CC(=O)NCC1CCCO1 (stereo not given) the results were CCHF vOTU inh 7, Mtb FBA inh 5 and GDH-TPI counter-1 1.
COCCCNC(=O)CCc1c(C)nc2c(c(C)nn2-c2ccc(C)cc2)c1C was read as CCHF vOTU inh -31, RecA intein inh 1, Mtb FBA inh 56*, Mtb bLac sens 1, GDH-TPI counter-1 7, Mtb FBA inh conf 71* and GDH-TPI counter-2 77*.
Screening Cc1cc2cc3c(C)cc(=O)oc3c(C)c2o1 returned CCHF vOTU inh 2, RecA intein inh -3, Mtb FBA inh 6, Mtb bLac sens 6 and GDH-TPI counter-1 -1.
Screening Cc1cccc2nc3ccccc3cc12 returned CCHF vOTU inh -100, RecA intein inh -5, Mtb FBA inh 33*, Mtb bLac sens -7, GDH-TPI counter-1 -7, Mtb FBA inh conf 49* and GDH-TPI counter-2 33*.
CCCc1nc2sc(C(=O)OCC)c(N)c2c2c1COC(C)(C)C2 was read as CCHF vOTU inh 4, RecA intein inh -1, Mtb FBA inh 8, Mtb bLac sens 71 and GDH-TPI counter-1 17.
Screening COc1ccc(S[C@]2(C(=O)N3CCCC3)CC(=O)N(P(=O)(OC)OC)[C@@H]2c2ccc(OC)cc2)cc1 returned CCHF vOTU inh 8.
